# An excerpt weighted towards active compounds, which were near 9.3% of everything screened.
# HCV inhibitor: qHTS Assay for Inhibitors of Hepatitis C Virus (HCV). Huh7.5.1 HCVcc-Cre infection, luciferase reporter, 44 h. Potency, µM (doses to about 41.8 µM), most hits filed as inhibitors. 3.4% of 340,000 active
#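 Cells seeded at 1,000/well and cultured 4 h, then compounds added followed by HCVcc-Cre virus (~0.5 moi). After 44 h further culture, luciferase substrate was added, plates held 15 min at room temperature, and luminescence read for 15 sec.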
# Vaccinia Venus: qHTS for Stage-Specific Inhibitors of Vaccinia Orthopoxvirus: Venus Reporter Primary qHTS; 0.46% of 330,000 active; AID 720580, 2013; Potency, µM (highest dose often 36.5 µM), actives largely listed as inhibitors; Vaccinia virus Venus reporter expression, fluorescence; calls by dose curve; tested in A549 cells; note: nearly all actives have a fitted effect of over 30% in size
# Sm TGR inh: qHTS Assay for the Inhibitors of Schistosoma Mansoni Peroxiredoxins; AID 485364, 2010; 3% of 360,000 active; Potency, µM (doses to about 114 µM), actives largely listed as inhibitors; purified TGR, DTNB reduction, TNB absorbance 405 nm; Schistosoma mansoni thioredoxin glutathione reductase (TGR), Q962Y6; note: nearly all actives have a fitted effect of over 60% in size
#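 TGR 20 nM + NADPH 100 uM (dispensed conc.), cpd preinc 15 min RT; start with NADPH (500 uM addition) then DTNB (15 mM addition). Kinetic TNB absorbance, 405 nm filter. Four-parameter Hill fit across titration.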
# FMDV inh: High Throughput Screening for Foot and Mouth Disease Virus Antivirals | FMDV antiviral cell-based qHTS | Potency, µM (doses to about 57.9 µM), hits mostly inhibitors | 1.2% of 410,000 active; calls by dose curve; tested in HEK293T cells; note: read-out not given here; nearly all actives have a fitted effect of over 45% in size
# Vaccinia mCherry: qHTS for Stage-Specific Inhibitors of Vaccinia Orthopoxvirus: mCherry Reporter Primary qHTS. Vaccinia virus mCherry reporter infection, fluorescence. Potency, µM (series often up to 36.5 µM), usual class: inhibitors. 0.63% of 310,000 active; calls by dose curve; tested in A549 cells; note: nearly all actives have a fitted effect of over 35% in size
# HCMV inh: qHTS Assay for inhibitors of the human cytomegalovirus (HCMV). HFF cells, HCMV-luciferase reporter, 72 h; hits give low values. activity change, negative = inhibition, % at 57.5 µM. 4.5% of 410,000 active; in the data active = activity change below about -60%; inconclusive = no clear call, values can overlap the other calls; inactive = above about -39%
#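 Two compound doses tested in HFFs infected with HCMV-luciferase, MOI 1 PFU/cell, 72 h at 37C. Lysate luminescence read with OneGlo; data normalized against buffer-only and 10uM Salinomycin inhibitor controls.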
# A number is an active result; i = inactive; ? = inconclusive; nt = no result shown; ! = a repeat was not active; [ ] = another dose, or the depositor's remark. Unless noted, calls come from the whole dose curve; as a rule, active = well fitted curve in the direction sought with a large enough effect; inconclusive = small, poorly fitted or top-dose-only effect, or another doubt; inactive = no such curve, though single readings can be large; an effect the other way counts as inactive or inconclusive.
SMILES,HCV inhibitor,Vaccinia Venus,Sm TGR inh,FMDV inh,Vaccinia mCherry,HCMV inh
COC(=O)[C@H](CO)NS(=O)(=O)c1ccc(C)cc1,i,i,nt,i,i,i
Oc1ccc(CN2CCc3ccccc3C2)c2cccnc12,3.98µM,nt,31.6µM,i,nt,-99.3
Cc1ccc(C(=O)N2CCN(c3ccc(NC(=S)NC(=O)Cc4ccccc4)cc3)CC2)cc1,?,nt,i,i,nt,i
O=C(NCc1ccc(F)cc1)c1ccc[nH]1,i,i,nt,i,i,i
CN(C)CC(C)(C)CNS(=O)(=O)c1ccc(Cl)c(Cl)c1,?,i,i,i,i,i
Cc1ccc(CNC(=O)c2nn(C)c3c2CS(=O)(=O)c2ccccc2-3)cc1,i,i[7.34 µM],i,i,i,i
Cc1oc2ccc(O)c(CN3CCCCCC3)c2c1C(=O)Nc1cccc(Cl)c1C,nt,i,i,?,?,-99.7
CC(=O)c1ccc(OCC(=O)N(C2CCCCC2)C2CCS(=O)(=O)C2)cc1 (stereo unspecified),i,i,i,i,i,i
COc1ccc(NC(=S)NCCc2ccccc2OC)c(OC)c1,i,i,i,i,i,i
COc1ccc(OC)c(-c2nnc3n2N=C(c2ccc(OC)c(OC)c2)CS3)c1,nt,nt,i,i,nt,-67
CS(=O)(=O)N1CCc2cc(C(=O)Nc3ccc(O)cc3)ccc21,i,i,i,i,i,i
COc1ccc(/C=N/Nc2ncnc(Cl)c2N)cc1OC,i,i,?,i,i,?
CCN(CC)CCNC(=O)/C(=N\O)c1ccccn1,i,nt,i,i,nt,i
CCOC(=O)c1c(CC(C)C)csc1NC(=O)COC(=O)c1ccc(O)cc1,?,i,i,35µM,i,i
Cn1nc(CC(=O)NC2CCCCC2)c2ccccc2c1=O,i,i,i,i,i,i
CC1CCC(C(C)C)C(OCC(O)CNC(C)c2ccccc2)C1 (stereo unspecified),?,10µM,i,?,10µM,-98.5
C=C1C[C@H]2[C@@H]3CCc4cc(OC)ccc4[C@H]3CC[C@]12C,i,i,i,i,i,-69
O=C(CSc1nnc(SCc2ccccc2)s1)N/N=C/c1ccc(C(=O)O)cc1,i,i,i,i,i,i
CCOC(=O)C1=CCN(S(=O)(=O)c2ccc(C)cc2)C1c1cccc(Cl)c1 (stereo unspecified),nt,i,nt,i,i,i
CCCn1c(SCC(=O)Nc2cccc(S(=O)(=O)NC3=NCCCCC3)c2)nc2ccccc2c1=O,i,i,i,31.6µM,i,i
COC(=O)[C@@H]1C[C@@H]2CC[C@@H](O)C[C@@H]2N1Cc1ccccc1OS(=O)(=O)c1ccc(C)cc1,i,i,28.2µM,i,i,i
Nc1nc2ccccc2n1/N=C/c1cccnc1,i,i,nt,i,i,i
COc1ccc(N(C(=O)/C=C\C(=O)Nc2ccc(C)cc2)C(C(=O)NCc2ccco2)c2ccc(C)cc2)cc1 (stereo unspecified),nt,i,44.7µM,i,i,i
O=C1c2cccc3c([N+](=O)[O-])ccc(c23)C(=O)N1CCc1ccccn1,i,i,?,i,?,i
COc1cc(C=O)ccc1OCC(=O)N1CCOCC1,i,i,i,i,i,i
SMILES,HCV inhibitor,Vaccinia Venus,Sm TGR inh,FMDV inh,Vaccinia mCherry,HCMV inh
Cc1ccc(Cc2c(C)nc3nc(SCC(=O)NCc4ccco4)nn3c2C)cc1,i,nt,39.8µM,i,nt,i
CC(C)CCOc1ccc(-c2c(=O)n(OCc3ccc([N+](=O)[O-])cc3)c3ccccc3[n+]2[O-])cc1,?,nt,i,i,nt,-69
COc1ccc(OC)c(-c2csc(NC(=O)Cc3ccccc3OC)n2)c1,?,?,i,i,i,i
CC(C)Cc1nc(S(=O)(=O)c2ccc(Cl)cc2)c(N2CCOCC2)o1,i,i,2.24µM,i,nt,nt
Oc1ccc(Cc2ccccc2)c2cccnc12,?,?,nt,i,?,-100
c1ccc(OCCCCN2CCCCC2)cc1,i,i,i,i,i,i
COc1ccc(-c2c(C)nn3c4c(cnc23)C(=O)CC(c2ccccc2)C4)cc1 (stereo unspecified),nt,i,i,i,i,i
CCN(CC)C(=O)c1cccc(-c2csc(C(O)c3ccc(OC)cc3)n2)c1 (stereo unspecified),nt,i,nt,?,i,i
NC(=O)N/N=C/c1c(Sc2nnnn2-c2ccccc2)nc2ccccn2c1=O,?,nt,3.98µM,?,nt,-72.8
Cc1oc2ccc(O)c(CN3CCCCCC3)c2c1C(=O)Nc1cccc(C(F)(F)F)c1,nt,?,i,i,i,-86.0
CCOC(=O)C1=C(C)NC(C)=C(C(=O)OCC)C1C(=O)OCC(=O)N1c2ccccc2CC1C (stereo unspecified),?,i,i,i,i,i
O[C@@H]1CN(Cc2ccc(-n3cccn3)cc2)CC[C@H]1N1CCN(c2ccccc2F)CC1,8.9µM,nt,i,?,nt,?
COc1cccc(CN2CCN(Cc3ccon3)CC2CCO)c1 (stereo unspecified),i,i,i,i,i,i
CCCc1nnc(NC(=S)Nc2ccccc2)s1,i,i,i,i,i,i
COC(=O)c1ccc2c(=O)n(CCN3CCOCC3)c(SCC(=O)Nc3ccc(C)cc3)nc2c1,i,nt,i,i,nt,i
C/C(=N\OCc1ccc(C#N)cc1)c1ccccc1,i,nt,i,i,nt,i
O=C(Cc1ccccc1Cl)NNC(=O)Nc1ccccc1,i,i,i,i,i,i
COC(=O)c1c(NC(=O)COc2c(C)cccc2C)sc2c1CCCC2,nt,i,i,i,i,i
COc1ccc(-c2c(C)sc(NC(=O)c3ccnn3C)c2C#N)cc1,?,i,i,?,?,-88.6
Cc1ccc2nc(SCC(=O)Nc3cc([N+](=O)[O-])ccc3F)[nH]c2c1,?,i,i,i,i,-91
CC(C)n1ncc2c(C(=O)Nc3cccc(C#N)c3)cc(C3CC3)nc21,11µM,nt,i,?,nt,-91
CCN(CC)S(=O)(=O)c1ccc(-c2nnco2)cc1,i,i,i,i,i,i
Cc1ccc(C)n1-c1cccc(C(=O)Nc2ccccc2)c1,?,nt,i,i,nt,i
CCC(=O)Nc1ccc(C(=O)OCc2ccccc2)cc1,i,i,i,i,i,i
COC(=O)c1cc(NC(=O)c2ccc(-c3ccccc3)cc2)ccc1Cl,10µM,i,i,i,i,i
O=C(CN1C(=O)NC2(CCCCCCC2)C1=O)Nc1ccc(Br)cc1,32µM,nt,i,?,nt,i
CC(=O)N1CCc2cc(S(=O)(=O)NC(C(=O)NCc3ccccc3)C(C)C)ccc21 (stereo unspecified),i,i,i,i,i,i
